The compounds below were run on HepG2 (assay: GSK_TCMDC: Percent inhibition of human HepG2 cell line. Test compounds present at 10uM.).
Type: functional

| SMILES | Inhibition [%] |
| --- | --- |
| O=C(/C=C/c1ccc(Cl)c(Cl)c1)NCCCCCN1CCC(NC(=O)Nc2cc(F)cc(F)c2)CC1 | 80 |
| Cc1cc(N[C@@H](CC(C)C)C(=O)NCc2cccs2)nc(NCCc2ccc(F)cc2)n1.O=C(O)C(F)(F)F | 20 |
| O=C(CC(=O)C(F)(F)F)c1ccccc1[N+](=O)[O-] | 65 |
| CC(=O)Nc1ccc(C(=O)Nc2cccc(-c3ccc(-c4nc5ccccc5[nH]4)s3)c2)cn1 | 9 |
| CS(=O)(=O)Nc1ccc2[nH]cc(C3CCN(CC4CCC(NC(=O)/C=C/c5ccc(Cl)c(Cl)c5)CC4)CC3)c2n1 (configuration not stated) | 2 |
| Cc1cccc2nc(-c3ccc(-c4ccc(NC(=O)c5cncn5C)cc4)s3)[nH]c12 | 49 |
| O=C(Nc1ccc(-c2ccccc2)cc1)Nc1cccc(Cn2ncc(N3CCCNCC3)c(Cl)c2=O)c1 | 14 |
| CC(C)NCc1cccc(-c2ccc(NS(=O)(=O)c3cccc4cccnc34)cc2)c1.O=C(O)C(F)(F)F | 21 |
| O=C(NCC1CCN(Cc2ccc3c(c2)OCCO3)C1)c1cc(-c2cccc(C(F)(F)F)c2)cs1.O=C(O)C(F)(F)F (configuration not stated) | 31 |
| Fc1ccc2[nH]c(-c3ccc(-c4ccc(CN5CCN(CCN6CCOCC6)CC5)cc4)s3)nc2c1.O=C(O)C(F)(F)F | 39 |
| COc1cc(F)c2nccc([C@@H](O)CN3CCC(NCc4cc5c(cc4F)OCCO5)CC3)c2c1 | 23 |
| O=C(Nc1ccc(Cn2ncc(N3CCCNCC3)c(Cl)c2=O)cc1)Nc1cccc(C(F)(F)F)c1.O=C(O)C(F)(F)F | 20 |

From ChEMBL document CHEMBL1157539, “Thousands of chemical starting points for antimalarial lead identification” (Nature, 2010)
